Assay results as given in PubChem BioAssay (EPA / NIEHS).
Results filed as inconclusive are left out. Calls of active or inactive are those of the source. The calls were made as follows: active = hit-call score of the fitted dose curve at least 0.9, where 1 is the maximum; inconclusive = response in the unintended direction; inactive = score below 0.9.

Target: human CYP2D6, CYP2D6 (gene 1565) (UniProt P10635)
Assay: NVS_ADME_hCYP2D6: NovaScreen (NVS) CYP450-related Enzyme Activity (ADME) Assay for human CYP2D6 (AID 2283107)
Outline: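 Cell-free assay using recombinant enzyme expressed in insect cells, with fluorescence-intensity readout of enzyme activity 1 hour after chemical dosing. Loss of signal versus acetonitrile negative control indicates inhibition. Primary screen ran in duplicate at 10 uM; actives were retested in concentration series.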

Chain of human CYP2D6, CYP2D6 (gene 1565) (P10635 whole entry, looked up): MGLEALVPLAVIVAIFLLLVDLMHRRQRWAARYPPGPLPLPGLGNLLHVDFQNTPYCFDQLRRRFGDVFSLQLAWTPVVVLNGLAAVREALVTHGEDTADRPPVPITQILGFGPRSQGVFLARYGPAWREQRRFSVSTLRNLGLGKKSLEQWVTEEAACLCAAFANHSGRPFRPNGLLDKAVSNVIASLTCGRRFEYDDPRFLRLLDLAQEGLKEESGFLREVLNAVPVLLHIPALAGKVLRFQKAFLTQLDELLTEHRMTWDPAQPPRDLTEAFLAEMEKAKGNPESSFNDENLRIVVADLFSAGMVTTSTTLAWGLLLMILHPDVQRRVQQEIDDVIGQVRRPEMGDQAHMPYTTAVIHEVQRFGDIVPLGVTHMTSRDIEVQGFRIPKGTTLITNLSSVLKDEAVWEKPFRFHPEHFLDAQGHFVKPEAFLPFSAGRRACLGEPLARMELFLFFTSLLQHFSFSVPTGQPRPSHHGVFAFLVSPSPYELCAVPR

Row | SMILES | AC50 | outcome
1 | CCOc1ccc2c(c1)C(C)=CC(C)(C)N2 | 3.51 µM (active) | 
2 | CCOC(=O)CCC(=O)OCC |  | inactive
3 | CCCCCCC(=O)OCC |  | inactive
4 | O=C(O)Cc1ccccc1Nc1c(Cl)cccc1Cl |  | inactive
5 | Oc1ccc2c(c1)OC[C@@H](N1CCC(O)(c3ccc(F)cc3)CC1)[C@H]2O |  | inactive

Target: human CYP2C9, CYP2C9 (gene 1559) (UniProt P11712)
Assay: NVS_ADME_hCYP2C9: NovaScreen (NVS) CYP450-related Enzyme Activity (ADME) Assay for human CYP2C9 (AID 2283108)
Protocol: (§1) NVS_ADME_hCYP2C9 is a biochemical, single-readout assay that uses extracted gene-proteins from SF9 in a cell-free assay. Measurements were taken 0.75 hour after chemical dosing in a 96-well plate.NVS_ADME_hCYP2C9 is one of one assay component(s) measured or calculated from the NVS_ADME_hCYP2C9 assay. It is designed to make measurements of enzyme activity, a form of enzyme reporter, as detected with fluorescence intensity signals by Fluorescence technology.Data from the assay component NVS_ADME_hCYP2C9 was analyzed into 1 assay endpoint. This assay endpoint, NVS_ADME_hCYP2C9, was analyzed in the positive analysis fitting direction relative to Acetonitrile as the negative control and baseline of activity. Using a type of enzyme reporter, loss-of-signal activity can be used to understand changes in the enzymatic activity as they relate to the gene CYP2C9. Furthermore, this assay endpoint can be referred to as a primary readout, because this assay has produced multiple assay endpoints where this one serves a enzymatic activity function. To generalize the intended target to other relatable targets, this assay endpoint is annotated to the cyp intended target family, where the subfamily is xenobiotic metabolism.
(§2) Binding assays used specific radioligands (tritiated, iodinated) with non-radioactive competitive displacement ligands in agonist or antagonist protocols (as indicated) and various reference compounds and inhibitors to titrate specific binding to receptors and transporters. Most enzyme assays (CYPs, kinases, phosphatases, proteases, HDACs) used recombinant protein and specific substrates (fluorescence mostly, some colorimetric and radioactive) and inhibitors, followed by a biochemical separation of substrate and product. All assays for the biochemical HTS were initially run in duplicate at a single concentration (10 uM for CYP450 assays and 25 uM for all others). […] Each assay was run with positive and negative controls, and concurrent controls on every plate. The follow-up (secondary) screen tested active chemical-pairs in concentration series, as well as a few additional assays not tested in the primary screen, some selected negative inactives, and several cases re-run in the concentration series for confirmatory purposes.

Chain of human CYP2C9, CYP2C9 (gene 1559) (P11712 whole entry, looked up): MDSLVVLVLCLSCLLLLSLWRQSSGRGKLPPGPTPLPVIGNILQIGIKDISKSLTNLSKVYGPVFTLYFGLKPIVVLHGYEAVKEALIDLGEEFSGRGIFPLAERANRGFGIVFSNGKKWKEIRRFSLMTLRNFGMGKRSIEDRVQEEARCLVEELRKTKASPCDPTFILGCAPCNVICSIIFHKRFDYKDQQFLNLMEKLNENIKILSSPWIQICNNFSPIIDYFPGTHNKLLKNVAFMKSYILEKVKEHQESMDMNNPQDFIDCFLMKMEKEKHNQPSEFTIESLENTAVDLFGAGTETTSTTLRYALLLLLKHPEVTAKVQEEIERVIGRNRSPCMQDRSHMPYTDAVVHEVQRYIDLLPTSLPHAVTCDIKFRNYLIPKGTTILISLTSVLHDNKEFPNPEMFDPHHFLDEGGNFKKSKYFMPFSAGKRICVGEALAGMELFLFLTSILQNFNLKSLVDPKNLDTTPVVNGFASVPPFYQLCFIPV

Row | SMILES | AC50 | outcome
6 | CCOc1ccc2c(c1)C(C)=CC(C)(C)N2 | 10 µM (active) | 
7 | Nc1nc(N)c2nc(CNc3ccc(C(=O)N[C@@H](CCC(=O)O)C(=O)O)cc3)cnc2n1 | 12.3 µM (active) | 
8 | CCCCC(CC)COC(=O)CC(C(=O)OCC(CC)CCCC)S(=O)(=O)O (stereo not drawn) | 3.5 µM (active) | 
9 | CCOC(=O)CCC(=O)OCC |  | inactive
10 | CC1=C(/C=C/C(C)=C/C=C/C(C)=C/CO)C(C)(C)CCC1 | 18.2 µM (active) | 
11 | CCCCCCC(=O)OCC | 14.8 µM (active) | 
12 | CC=Cc1ccc(O)c(OC)c1 |  | inactive

Target: Cytochrome P450 3A4 (Homo sapiens) (UniProt P08684)
Assay: NVS_ADME_hCYP3A4: NovaScreen (NVS) CYP450-related Enzyme Activity (ADME) Assay for human CYP3A4 (AID 2283110)
Protocol: as §1, with “NVS_ADME_hCYP3A4” for “NVS_ADME_hCYP2C9”, “insect cells” for “SF9”, “0.33” for “0.75”, “plate.NVS_ADME_hCYP3A4” for “plate.NVS_ADME_hCYP2C9”, “NVS_ADME_hCYP3A4,” for “NVS_ADME_hCYP2C9,”, “CYP3A4.” for “CYP2C9.”
as §2

Chain of Cytochrome P450 3A4 (Homo sapiens) (P08684 whole entry, looked up): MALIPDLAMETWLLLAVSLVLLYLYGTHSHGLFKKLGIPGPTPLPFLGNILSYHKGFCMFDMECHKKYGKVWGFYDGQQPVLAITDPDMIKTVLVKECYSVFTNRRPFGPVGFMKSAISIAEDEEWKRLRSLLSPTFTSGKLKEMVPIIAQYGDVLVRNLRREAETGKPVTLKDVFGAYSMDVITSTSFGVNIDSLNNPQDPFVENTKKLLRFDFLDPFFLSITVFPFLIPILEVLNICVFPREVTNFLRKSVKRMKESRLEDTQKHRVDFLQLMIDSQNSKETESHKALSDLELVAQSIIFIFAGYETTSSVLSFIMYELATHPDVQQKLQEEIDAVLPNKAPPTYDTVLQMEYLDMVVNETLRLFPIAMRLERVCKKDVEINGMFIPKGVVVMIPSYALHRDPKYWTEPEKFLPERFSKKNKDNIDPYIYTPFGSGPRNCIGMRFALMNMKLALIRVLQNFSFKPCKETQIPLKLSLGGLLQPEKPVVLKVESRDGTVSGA

Row | SMILES | AC50 | outcome
13 | COc1ccc(S(=O)(=O)N2C(=O)[C@@](c3ccccc3OC)(N3C[C@H](O)C[C@H]3C(=O)N(C)C)c3cc(Cl)ccc32)c(OC)c1 | 4.57 µM (active) | 
14 | C=CCOC(=O)c1ccccc1C(=O)OCC=C | 6.19 µM (active) | 
15 | COc1ccc2c(c1)c(CC(=O)O)c(C)n2C(=O)c1ccc(Cl)cc1 | 10 µM (active) | 
16 | CCc1c(C(=O)NN2CCCCC2)nn(-c2ccc(Cl)cc2Cl)c1-c1ccc(Br)cc1 |  | inactive
17 | NCCO |  | inactive

Target: Cytochrome P450 2C19 (Homo sapiens) (UniProt P33261)
Assay: NVS_ADME_hCYP2C19: NovaScreen (NVS) CYP450-related Enzyme Activity (ADME) Assay for human CYP2C19 (AID 2283113);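 as to AC50: potency for inhibition seen as loss of fluorescent signal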
Outline: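 Cell-free assay of recombinant human CYP2C19 expressed in insect cells, with a fluorogenic substrate; fluorescence intensity read 1 hour after dosing. Loss of signal relative to acetonitrile negative control indicates inhibition. Primary screen at 10 uM in duplicate, then concentration series.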

Row | SMILES | AC50 | outcome
18 | CNCc1cc(F)ccc1Oc1ccc(Cl)c(Cl)c1 | 1.11 µM (active) | 
19 | CCCCC(CC)COC(=O)CC(C(=O)OCC(CC)CCCC)S(=O)(=O)O (stereo not drawn) | 4.49 µM (active) | 
20 | CCOC(=O)CCC(=O)OCC | 15.4 µM (active) | 
21 | COc1ccc(S(=O)(=O)N2C(=O)[C@@](c3ccccc3OC)(N3C[C@H](O)C[C@H]3C(=O)N(C)C)c3cc(Cl)ccc32)c(OC)c1 | 6.95 µM (active) | 
22 | CC1=C(/C=C/C(C)=C/C=C/C(C)=C/CO)C(C)(C)CCC1 |  | inactive
23 | C=CCOC(=O)c1ccccc1C(=O)OCC=C | 2.99 µM (active) | 
24 | Cc1c(C(=O)O)c(O)cc2c1C(=O)c1c(O)c([C@@H]3O[C@H](CO)[C@@H](O)[C@H](O)[C@H]3O)c(O)c(O)c1C2=O |  | inactive
25 | CN1CCN(Cc2cc(-c3ccc4[nH]c(=O)oc4c3)co2)[C@@H](c2ccc(F)cc2)C1 |  | inactive
26 | CCc1c(C(=O)NN2CCCCC2)nn(-c2ccc(Cl)cc2Cl)c1-c1ccc(Br)cc1 |  | inactive
27 | Cc1cccc([N+](=O)[O-])c1C | 18.6 µM (active) | 
28 | Oc1ccc2c(c1)OC[C@@H](N1CCC(O)(c3ccc(F)cc3)CC1)[C@H]2O | 7.71 µM (active) | 
